Most compounds without a hit are left out; they make up all but 9.4% or so of the library.
NPC1 prom act = activators of NPC1 promoter | Huh7 NPC1 promoter luciferase reporter, 24 h | Potency, µM (top dose mostly 9.22 µM), without a hit: top-dose activation, hits mostly activators | hit rate 2.4% among 320,000 | AID 485313; further: % of control where 0% means no effect; nearly all actives have a fitted effect of over 60% in size
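Luminescence read-out of NPC1 promoter-driven luciferase in stably transfected Huh7 cells; compounds delivered in DMSO and left 24 h at 37C, 5% CO2, qHTS titration format.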
ELG1 genotoxic = induces genotoxicity in HEK293T cells with luciferase-tagged ELG1. AID 504466. hit rate 1.3% among 330,000. HEK293T ELG1-luciferase reporter, luminescence, 16 h. Potency, µM (top dose mostly 46 µM), without a hit: at the top dose activity change, positive = activation, usual class: activators; further: % of control where 0% means no effect; nearly all actives have a fitted effect of over 60% in size
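Genotoxic stress is detected as increased luminescence from luciferase-tagged ELG1 in HEK293T cells, measured with ONE-Glo after a 16 hr treatment at 37 °C.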
FLuc modulator = firefly luciferase modulation, counter-screen for miR-21 project | purified FLuc, Km substrates, luminescence inhibition | Potency, µM (series often up to 57.5 µM), for the others: at the highest dose activity change, negative = inhibition, usual class: inhibitors | hit rate 6.9% among 360,000;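 further: plate controls were vehicle for no effect and reference inhibitor for full effect; nearly all actives have a fitted effect of over 55% in size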
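Biochemical qHTS of compounds, final roughly 60 µM downward over six points, against 10 nM purified firefly luciferase using Km concentrations of substrates (10 uM D-luciferin, 10 uM ATP) in Tris acetate pH 7.5 buffer; luminescence output.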
ELG1 DNA repair = ELG1-dependent DNA repair inhibition | HEK293T ELG1-luciferase reporter, luminescence, 16 h; DNA damage induced by 5-fluorouridine | Potency, µM (series often up to 46.1 µM), inactives show at the top dose activity change, negative = inhibition, hits mostly inhibitors | hit rate 2.3% among 330,000 | AID 504467; further: on the % scale 0 is the no-effect control and ±100 the full control effect; nearly all actives have a fitted effect of over 55% in size
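Overnight (16 hr) co-exposure of 2,000 cells/well to 5-fluorouridine and compound at 37 °C preceded detection. Luciferase was quantified via ONE-Glo luminescence; loss of signal denotes inhibition.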
Rab9 prom act = Rab9 promoter activation. Huh7 Rab9 promoter-luciferase reporter, luminescence, 24 h. Potency, µM (top dose mostly 9.22 µM), for inactives: at the top dose activation, negative = inhibition, most hits filed as activators. hit rate 2.8% among 320,000. AID 485297; further: % of control where 0% means no effect; nearly all actives have a fitted effect of over 60% in size
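Luciferase signal after 10 min detection reagent at ambient indicates Rab9 promoter upregulation; stably transfected Huh7 cells were treated 24 h with compound in DMSO at 37 °C, 5% CO2.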
SMN2 splice enh = SMN2 splice variant enhancement | Potency, µM (highest dose often 46.1 µM), for the others: top-dose activity change, positive = activation, actives largely listed as activators | hit rate 2.8% among 210,000 | HEK293 SMN2-luciferase splicing reporter, luminescence, 30-36 h; further: % of control where 0% means no effect; nearly all actives have a fitted effect of over 55% in size
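HEK293 cells carry an SMN2 […]–luciferase reporter in which exon 7 inclusion puts luciferase in frame. Cells were plated 10-12 h before compound addition, then incubated 30-36 h at 37C. ONE-Glo luminescence was read; sodium butyrate at 4.5 mM final served as control.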
ELG1 FLuc counter = luciferase inhibition in cell-free luciferin readout for ELG1 hits | shares compounds with ELG1 DNA repair | cell-free firefly luciferase luminescence counter-screen, ViewLux | Potency, µM (doses to about 46.1 µM), inactives show at the highest dose activity change, negative = inhibition, usual class: inhibitors | hit rate 3% among 350; further: on the % scale 0 is the no-effect control and ±100 the full control effect
ELG1 Luc conf = confirmation of human ELG1-dependent DNA repair inhibitors. shares compounds with ELG1 DNA repair. hit rate 68% among 670. Potency, µM (doses to about 46.1 µM), for the others: top-dose activity change, negative = inhibition, hits mostly inhibitors. HEK293T ELG1-luciferase levels, luminescence; cells co-treated with 5-fluorouridine. AID 624248; further: on the % scale 0 is the no-effect control and ±100 the full control effect; nearly all actives have a fitted effect of over 55% in size
ELG1 MMS Luc = confirmation of human ELG1 repair inhibitors, MMS stimulated; Potency, µM (top dose mostly 46.1 µM), for the others: top-dose activity change, negative = inhibition, actives largely listed as inhibitors; HEK293T luciferase-tagged ELG1 level, MMS stimulated; hit rate 53% among 670; shares compounds with ELG1 DNA repair; AID 624249; further: on the % scale 0 is the no-effect control and ±100 the full control effect; nearly all actives have a fitted effect of over 60% in size
ELG1 5FU viab = confirmation of ELG1 repair inhibitors: viability with 5FU. cell viability with 5-FU, ELG1-dependent repair. Potency, µM (highest dose often 46.1 µM), inactives show at the highest dose activity change, negative = viability loss, most hits filed as cytotoxic. 670 tested, under 10 active. shares compounds with ELG1 DNA repair;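 further: ELG1-luc HEK293T cells cotreated with 5-fluorouridine at 10 µM final; viability measured 16 h after compound addition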
ELG1 MMS cell = confirmation of ELG1 repair inhibitors: viability with MMS. hit rate 33% among 670. AID 624251. Potency, µM (top dose mostly 46.1 µM), for the others: at the top dose activity change, negative = viability loss, usual class: cytotoxic. Cell viability with MMS, ELG1-dependent DNA repair. shares compounds with ELG1 DNA repair;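 further: ELG1-luc HEK293T cells co-treated with 10 µM MMS; viability read 16 h after compound addition; on the % scale 0 is the no-effect control and ±100 the full control effect; nearly all actives have a fitted effect of over 60% in size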
Cell viab unstim = counter-screen for ELG1 repair inhibitors: unstimulated cell viability; shares compounds with ELG1 DNA repair; cell viability counter-screen, unstimulated, luminescence; hit rate 8% among 900; Potency, µM (highest dose often 45.9 µM), inactives show at the highest dose activity change, negative = loss of viability, most hits filed as cytotoxic;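 further: compound exposure lasted 16 hours before reading; on the % scale 0 is the no-effect control and ±100 the full control effect; nearly all actives have a fitted effect of over 55% in size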
FLuc enzyme = counter-screen for ELG1 repair inhibitors: firefly luciferase inhibition; hit rate 10% among 350; shares compounds with ELG1 DNA repair; Potency, µM (titrated, usually from 57.5 µM), without a hit: at the top dose activity, negative = inhibition, most hits filed as inhibitors; AID 624253; purified firefly luciferase, luminescence counter-screen; further: on the % scale 0 is the no-effect control and ±100 the full control effect
Numbers without * were called inactive; ? = inconclusive; · = no result shown. The call rests on the fitted dose curve; in most records, active means well fitted curve in the direction sought with a large enough effect; inconclusive means small, poorly fitted or top-dose-only effect, or another doubt; inactive means no such curve, though single readings can be large; an effect the other way counts as inactive or inconclusive. Potency means the concentration at half of the fitted maximal effect.

SMILES | NPC1 prom act | ELG1 genotoxic | FLuc modulator | ELG1 DNA repair | Rab9 prom act | SMN2 splice enh | Cell viab unstim | others
CCOc1ccc(NC(=O)Cc2ccccc2)c([N+](=O)[O-])c1 | 2% | 7% | -18% | ? | 10% | 1% | ·
COc1cc(/C=C/C(=O)c2cccc([N+](=O)[O-])c2)cc(OC)c1OC | -2% | -8% | -1% | ? | -7% | 5% | ·
Cc1c(-c2nc(-c3ccccc3)no2)nnn1-c1cccc(C(F)(F)F)c1 | · | · | -2% | · | · | · | ·
O=c1c2ccccc2oc2ccc(-c3ccoc3)cc12 | · | · | · | · | · | · | ?
Cc1ccc2nsnc2c1S(=O)(=O)N(Cc1cc2cccc(C)c2[nH]c1=O)CC1CCCO1 (centres undefined) | -1% | -23% | -2% | 2.3µM* | -14% | -6% | ? | ELG1 Luc conf=?;ELG1 MMS Luc=7.9µM*;ELG1 5FU viab=5%;ELG1 MMS cell=-16%
CCc1cc(=O)oc2c(C)c3c(cc12)CN(CCc1ccccc1OC)CO3 | · | · | -1% | · | · | -8% | ·
COC(=O)CC1Oc2ccccc2-n2cc(-c3ccc(F)cc3)nc21 (centres undefined) | · | · | -2% | · | · | -18% | ·
O=C(Cn1cc(C(F)(F)F)ccc1=O)N/N=C/c1ccc(F)cc1 | -5% | -1% | -1% | -7% | 0% | 8% | ·
O=C(c1ccccc1)n1nc(-c2ccc(Cl)cc2)nc1NCc1ccco1 | · | · | 2% | · | · | ? | ·
COc1ccc(C2N3CC4(C)CN2CC(c2ccccc2)(C3)C4=O)cc1 (centres undefined) | · | · | 0% | · | · | 4% | ·
CCN(CC)CCN(Cc1cc2cc(C)ccc2[nH]c1=O)C(=O)Nc1ccccc1OC | -4% | 0% | -5% | -2% | -16% | -7% | ·
COc1ccc(CC(=O)O/N=C(\N)c2ccc(OC)cc2)cc1 | 10% | 7% | ? | ? | 24% | · | ·
Cc1cc(C(=O)Nc2ccc(Br)cn2)sc1C | 1µM* | ? | · | ? | 2.2µM* | · | ?

Compound activity from PubChem BioAssay.
